Measured values from PubChem BioAssay (NCATS).
“And” between values parts separate entries of the source, which are not always exact repeats. Equal values may be shown once. Inconclusive results are not listed. The source made the active and inactive calls. The call rests on the fitted dose curve; in most records, active means well fitted curve in the direction sought with a large enough effect; inconclusive means small, poorly fitted or top-dose-only effect, or another doubt; inactive means no such curve, though single readings can be large; an effect the other way counts as inactive or inconclusive.

Key:
[1] = target: Cellular tumor antigen p53 (Homo sapiens) (UniProt P04637); assay: Primary qHTS for small molecule compounds that upregulate eGFP-tagged delta133p53alpha (in N-terminal) cells. (AID 2060322); details: NCI-H358 eGFP-delta133p53alpha fluorescence, 24 h; activation: stronger effect = higher value; further: nearly all actives have a fitted effect of over 75% in size; further: potency means the concentration at half of the fitted maximal effect;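 on activation: series mostly up to about 56 µM; 0% = DMSO vehicle and 100% = reference activator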
Sequence of Cellular tumor antigen p53 (Homo sapiens) (P04637 whole entry, looked up): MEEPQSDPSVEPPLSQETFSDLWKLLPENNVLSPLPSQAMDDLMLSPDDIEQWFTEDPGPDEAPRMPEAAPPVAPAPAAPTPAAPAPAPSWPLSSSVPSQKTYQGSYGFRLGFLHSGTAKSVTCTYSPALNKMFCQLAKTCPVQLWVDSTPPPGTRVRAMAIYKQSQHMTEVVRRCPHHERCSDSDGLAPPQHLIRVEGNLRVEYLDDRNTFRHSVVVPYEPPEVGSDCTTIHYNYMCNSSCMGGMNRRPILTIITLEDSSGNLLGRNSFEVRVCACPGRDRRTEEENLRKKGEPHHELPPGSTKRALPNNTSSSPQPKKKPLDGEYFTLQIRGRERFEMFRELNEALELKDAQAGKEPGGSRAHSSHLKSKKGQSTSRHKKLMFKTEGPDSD
Outline: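 NCI-H358 cells pre-induced 24 h with 10 ng/ml doxycycline to express N-terminal eGFP-delta133p53alpha, then dosed 24 h at 37C without doxycycline; fixed, Hoechst-stained, GFP intensity by laser scanning cytometry, normalized to DMSO (0%) and 57.5 uM 5-azacytidine (100%).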

[2] = target: Aldehyde dehydrogenase, mitochondrial (Homo sapiens) (UniProt P05091); assay: qHTS for Inhibitors of the Aldehyde Dehydrogenase Family (ALDH2) Primary screen (AID 2061308);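 further: plate controls were vehicle for no effect and reference inhibitor for full effect; nearly all actives have a fitted effect of over 55% in size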
[3] = target: Retinaldehyde dehydrogenase 3 (Homo sapiens) (UniProt P47895); assay: qHTS for Inhibitors of the Aldehyde Dehydrogenase Family (ALDH1A3) Validation screen (AID 2061312); further: on the % scale 0 is the no-effect control and ±100 the full control effect; nearly all actives have a fitted effect of over 45% in size
[4] = target: Retinaldehyde dehydrogenase 3 (Homo sapiens) (UniProt P47895); assay: qHTS for Inhibitors of the Aldehyde Dehydrogenase Family (ALDH1A3) Primary screen (AID 2061315);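 further: plate controls were DMSO vehicle for no effect and reference inhibitor for full effect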
[5] = BET inhibitor-based combinations targeting novel dependencies in MECOM-rearranged (r) AML: SET-2 cell line (AID 2202231); details: SET-2 AML cells viability, CellTiter-Glo luminescence, 48 h; viability: stronger effect = lower value, concentration not given here; further: nearly all actives have a fitted effect of over 35% in size; further: potency means the concentration at half of the fitted maximal effect;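 on viability: plate controls were DMSO treated cells for no effect and wells without cells for full effect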
Outline: (§1)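 A 48 hr incubation preceded viability reading by CellTiter-Glo, with 15 min room-temperature development. Dose series had 11 points; normalization used DMSO and empty wells; AUC was computed and mean-centered per line as Z-AUC.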

[6] = BET inhibitor-based combinations targeting novel dependencies in MECOM-rearranged (r) AML: OCI-AML3 cell line (AID 2202232); details: Potency: OCI-AML3 viability; further: nearly all actives have a fitted effect of over 35% in size; further: potency means the concentration at half of the fitted maximal effect
Outline: as §1

[7] = BET inhibitor-based combinations targeting novel dependencies in MECOM-rearranged (r) AML: HNT-34 cell line (AID 2202234); further: potency means the concentration at half of the fitted maximal effect; nearly all actives have a fitted effect of over 35% in size
Outline: (§2)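 Each compound is tested in an 11-point concentration series against 500 seeded cells/well for 48 hr. The luminescent viability signal is normalized to DMSO and blank wells, then reduced to AUC and a cell-line-centred Z-AUC.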

[8] = BET inhibitor-based combinations targeting novel dependencies in MECOM-rearranged (r) AML: UCSD-AML1 cell line (AID 2202235); further: nearly all actives have a fitted effect of over 40% in size; further: potency means the concentration at half of the fitted maximal effect
Outline: as §2

[9] = BET inhibitor-based combinations targeting novel dependencies in MECOM-rearranged (r) AML: AML-194 cell line (AID 2202237; further: nearly all actives have a fitted effect of over 40% in size; further: potency means the concentration at half of the fitted maximal effect)
Outline: as §1

[10] = BET inhibitor-based combinations targeting novel dependencies in MECOM-rearranged (r) AML: MV-4-11 cell line (AID 2202233); further: potency means the concentration at half of the fitted maximal effect; nearly all actives have a fitted effect of over 45% in size
Outline: as §2

[11] = BET inhibitor-based combinations targeting novel dependencies in MECOM-rearranged (r) AML: AML-191 cell line (AID 2202236; further: potency means the concentration at half of the fitted maximal effect; nearly all actives have a fitted effect of over 35% in size)
Outline: as §1

CNC(=O)c1ccc(-c2cnc3ncc(Cc4ccc5ncccc5c4)n3n2)cc1F
active: Potency [7] 18600 nM
inactive: activation [1] -4.61% and -7.16% | Potency [2] | Potency [3] | Potency [4] | viability [5] 95.9% | Potency [6] | Potency [8] | Potency [9]

O=C(c1cc(Cc2n[nH]c(=O)c3ccccc23)ccc1F)N1CCN(C(=O)C2CC2)CC1
active: Potency [10] 8330 nM
inactive: activation [1] 8.16% and -16.2% | Potency [2] | Potency [3] | Potency [4] | viability [5] 80.3%

COc1ccc(N(C)c2nc(C)nc3ccccc23)cc1
active: Potency [5] 11.8 nM | Potency [6] 9.3 nM | Potency [10] 10.5 nM | Potency [8] 11.8 nM | Potency [11] 9.3 nM | Potency [9] 10.5 nM
inactive: activation [1] 0.477% | Potency [2] | Potency [3] | Potency [4]

c1cc(Nc2cc(C3CC3)[nH]n2)nc(Nc2ccc3nc[nH]c3c2)n1
inactive: Potency [2] | Potency [3] | Potency [4]
active: Potency [1] 849 nM | Potency [5] 662 nM | Potency [6] 263 nM | Potency [10] 52.5 nM | Potency [7] 263 nM | Potency [8] 332 nM | Potency [11] 235 nM | Potency [9] 372 nM

NC(=O)c1cccc2cn(-c3ccc([C@@H]4CCCNC4)cc3)nc12
active: Potency [5] 14800 nM | Potency [10] 4170 nM
inactive: activation [1] 20.3% and 6.68% | Potency [2] | Potency [3] | Potency [4]
